High-throughput results as filed in PubChem.
Compounds with a hit are over-represented: about 12% of the library has one in this group of screens.
SARS PLpro yeast: qHTS of Yeast-based Assay for SARS-CoV PLP | S. cerevisiae expressing SARS-CoV PLpro, growth rescue | Potency, µM (top dose mostly 32.9 µM), for the others: at the top dose activity, positive = growth rescue, actives largely listed as activators | hit rate 0.19% among 330,000 | AID 485353, 2010; calls by dose curve; further: 0% is about no effect; nearly all actives have a fitted effect of over 55% in size
NS1 function inh: qHTS Assay for Inhibitors of Influenza NS1 Protein Function; AID 2326, 2010; hit rate 0.4% among 270,000; Potency, µM (doses to about 46.1 µM), inactives show at the highest dose activity, positive = more growth; calls by dose curve; further: actives are rising curves; nearly all actives have a fitted effect of over 50% in size
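In this qHTS, NS1 from influenza A is expressed in budding yeast, where it slows growth. Cells are switched from glucose to 2% galactose medium (pH 6.0, -URA), treated with compound, and growth recovery is read at OD600.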
Pf growth 48h: Primary qHTS for delayed death inhibitors of the malarial parasite plastid, 48 hour incubation | Potency, µM (doses to about 28.7 µM), for inactives: at the top dose activity change, negative = inhibition, hits mostly inhibitors | P. falciparum luciferase growth in erythrocytes, 48 h | AID 504832, 2011 | hit rate 5.9% among 310,000; further: on the % scale 0 is the no-effect control and ±100 the full control effect
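Luciferase-expressing parasites in RBCs, 2% Hct / 0.1% parasitemia final; RPMI 1640 + 0.5% Albumax; 37 C, 5% CO2, one generation; luminescence read-out, lower signal = inhibition.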
AMA1-RON2 inh: qHTS for Inhibitors of AMA1-RON; Towards Development of Antimalarial Drug Lead: Primary Screen. Plasmodium falciparum AMA1 (3D7) - RON2 peptide interaction. AlphaScreen AMA1-biotinylated RON2 peptide binding. Potency, µM (highest dose often 58.2 µM), for the others: at the top dose activity change, negative = inhibition, most hits filed as inhibitors. hit rate 0.2% among 360,000. AID 720542, 2013;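 further: 0% = vehicle wells and -100% = peptide control; nearly all actives have a fitted effect of over 45% in size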
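AMA1 (3D7) with his tag at 25 nM final met compounds first, then biotinylated RON2 peptide at 25 nM; detection used donor plus acceptor beads, 10 µg/mL apiece, read by AlphaScreen after 30 min at room temperature.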
HCV inhibitor: qHTS Assay for Inhibitors of Hepatitis C Virus (HCV). Huh7.5.1 HCVcc-Cre infection, luciferase reporter, 44 h. Potency, µM (titrated, usually from 41.8 µM), without a hit: at the top dose activity change, negative = inhibition, most hits filed as inhibitors. hit rate 3.4% among 340,000. AID 651820, 2012; further: on the % scale 0 is the no-effect control and ±100 the full control effect
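Cells (1,000/well) were plated 4 h before compound, then infected with HCVcc-Cre virus (~0.5 moi). After 44 h further culture, infection was read as luciferase luminescence following a 15 min substrate incubation at room temperature.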
Pf growth 96h: Primary qHTS for delayed death inhibitors of the malarial parasite plastid, 96 hour incubation. Potency, µM (highest dose often 28.7 µM), inactives show top-dose activity change, negative = inhibition, hits mostly inhibitors. hit rate 6.9% among 320,000. P. falciparum luciferase reporter growth, 96 h; further: on the % scale 0 is the no-effect control and ±100 the full control effect
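Two-generation exposure (96 h) targets delayed-death phenotype. Reporter parasites carrying integrated firefly luciferase, in red cells at 2% hematocrit and 0.05% parasitemia final, kept at 37 C, 5% CO2; luminescence loss indicates inhibition.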
The depositor's hits bear a star; ? = inconclusive; · = no result given; [ ] = remark or other dose. Unless noted, the call rests on the fitted dose curve; in most records, active means well fitted curve in the direction sought with a large enough effect; inconclusive means small, poorly fitted or top-dose-only effect, or another doubt; inactive means no such curve, though single readings can be large; an effect the other way counts as inactive or inconclusive. Potency means the concentration at half of the fitted maximal effect.

SMILES	SARS PLpro yeast	NS1 function inh	Pf growth 48h	AMA1-RON2 inh	HCV inhibitor	Pf growth 96h
COCCN(CCOC)c1nc(-c2ccc(C)cc2)nc2ccccc12	-5%	-67%	0%	17%	-28%	?
C#CCCc1cscc1/C=[N+](\[O-])c1ccc(C(=O)OCC)cc1	6%	·	8.3µM*	-19%	?	?
COc1cc2c3nnc(-c4ccc(F)cc4)c-3cn(Cc3ccc(F)cc3)c2cc1OC	0%	-1%	·	-29%	-20%	?
CN(C(=O)CC1C(=O)NCCN1Cc1cccc(F)c1F)C1CC(C)(C)NC(C)(C)C1 (centres undefined)	1%	-14%	37%	-5%	19%	?
COCCOc1ccc(C(F)(F)F)cc1Nc1nc2ccccc2o1	-3%	-4%	16%	31%	14µM*	51%
CCn1c(=S)ccc2ccc(OC)cc21	1%	0%	12%	-14%	?	30%
O=C(Nc1ccc(Cl)cc1)Nc1ccccc1Sc1ncc([N+](=O)[O-])s1	-10%	-43%	2.6µM*	72%	-18%	40%
COc1ccc(NC(=O)C2CCN(S(=O)(=O)c3ccc(N4CCCC4=O)cc3)CC2)cc1OC	2%	-3%	?	0%	8%	13µM*
Cc1ccc(-c2nc(N(C)C3CCN(C)CC3)c3ccccc3n2)cc1	-6%	-7%	·	-14%	?	6.6µM*
c1ccc(Oc2nc3ccccc3n3cccc23)cc1	7%	-6%	-4%	4%	10µM*	-23%
CC1(C)C2CC[C@]3(C)C(CC=C4[C@@H]5C[C@@](C)(CO)[C@@H](O)C[C@]56C[C@@H](OC6=O)[C@]43C)[C@@]2(C)CC[C@@H]1O (some centres undefined)	·	·	·	5%	1.3µM*	·
CS(=O)(=O)c1ccc2nc(NC(=O)c3ccc(Cl)cc3)sc2c1	1%	-16%	35%	-2%	-14%	?
O=[N+]([O-])c1cccc(P(=O)(O)c2cccc([N+](=O)[O-])c2)c1	1%	1%	13%	-6%	18%	21%
C#Cc1ccc([C@H]2C=C(C(=O)N3CCN(Cc4ccc5c(c4)OCO5)CC3)O[C@@H](OCc3ccc(CO)cc3)C2)cc1	-1%	4%	?	0%	14%[8.37 µM]	3.3µM*
Clc1cc2c(c(CSC3=NCN(CC4CC4)CN3)c1)OCOC2	·	-3%	·	·	·	·
CCN(CC(=O)Nc1cc(Cl)ccc1C)C(=O)c1cc(S(=O)(=O)N2CCCCCC2)ccc1OC	4%	·	?	0%	?	?
O=C1c2cc(Br)ccc2N(Cc2ccc(Br)cc2)S(=O)(=O)C1c1cc(Cl)c(Cl)cc1[N+](=O)[O-] (centres undefined)	-3%	·	·	-6%	13%	·
CCOC(=O)c1c(C)oc2ccc(OC(=O)COc3c(F)c(F)c(F)c(F)c3F)cc12	-53%	-39%	16%	16%	?	1%
COc1cc(CN(CCc2c(C)[nH]c3ccc(C)cc23)C(=S)NC(C)(C)C)cc(OC)c1OC	3%	-7%	?	-10%	?	2.6µM*
O=C(OCCNc1nc(-c2ccccc2)nc2ccccc12)c1cccnc1	-4%	-39%	-12%	5%	?	14%
O=c1[nH]c(-c2ccccn2)nc(C(F)(F)F)c1Br	-6%	-77%	5.9µM*	-74%	-24%	7.4µM*
COc1ccc(-c2ccc(C(=O)O)c(=O)[nH]2)cc1	1%	·	71%	-15%	15%	70%
CCOC(=O)c1c(C)[nH]c(C)c1C(=O)CSc1nc2ccccc2c(=O)n1-c1ccc(Cl)cc1	3%	?	?	-14%	?	9.3µM*
